# Test results published in PMC5540273 (PLoS ONE, 2017).
# Legend:
# Details in all cases: concentration: 1 μM, replicates: in singlicate; n = 1
# EPHB4 = test system: EPHB4
# EPHB6 = test system: EPHB6
# ERBB2 = test system: ERBB2
# ERBB3 = test system: ERBB3
# ERBB4 = test system: ERBB4
# ERK1 = test system: T1, ERK1
# T1 construct: gene MAPK3
# ERK2 = test system: T2, ERK2
# T2 construct: gene MAPK1
# ERK3 = test system: T3, ERK3
# T3 construct: gene MAPK6
# ERK4 = test system: T4, ERK4
# T4 construct: gene MAPK4
# ERK5 = test system: T5, ERK5
# T5 construct: gene MAPK7
# ERK8 = test system: T6, ERK8
# T6 construct: gene MAPK15
# ERN1 = test system: ERN1
# FAK = test system: T7, FAK
# T7 construct: gene PTK2
# FER = test system: FER
# FES = test system: FES
# FGFR1 = test system: FGFR1
# FGFR2 = test system: FGFR2
# FGFR3 = test system: FGFR3
# FGFR4 = test system: FGFR4
# FGR = test system: FGR
# 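Further: KINOMEscan kinase panel screen.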
SMILES,%Inh (EPHB4) [%],%Inh (EPHB6) [%],%Inh (ERBB2) [%],%Inh (ERBB3) [%],%Inh (ERBB4) [%],%Inh (ERK1) [%],%Inh (ERK2) [%],%Inh (ERK3) [%],%Inh (ERK4) [%],%Inh (ERK5) [%],%Inh (ERK8) [%],%Inh (ERN1) [%],%Inh (FAK) [%],%Inh (FER) [%],%Inh (FES) [%],%Inh (FGFR1) [%],%Inh (FGFR2) [%],%Inh (FGFR3) [%],%Inh (FGFR4) [%],%Inh (FGR) [%]
O=C1NC(=O)C(c2ccc(Cl)cc2)=C1Nc1cccc(Cl)c1 [SB-317651],0,8,14,0,0,0,8,0,0,0,10,3,0,0,0,0,0,4,0,0
COc1ccc(Nc2nccc(N3CCC(NC(=O)C(C)c4ccc(Cl)cc4)CC3)n2)cc1 (stereo not drawn) [GSK1379812],0,100,19,19,0,0,4,2,0,0,0,0,0,46,19,0,0,30,4,5
FC(F)(F)c1ccccc1-c1cc(-c2c[nH]nc2-c2ccccn2)ccn1 [GW679396],0,100,8,0,0,0,0,11,21,0,0,10,0,15,0,4,0,0,0,12
CS(=O)(=O)CCNCc1nc(-c2ccc3ncnc(Nc4ccc(OCc5ccccc5)c(Cl)c4)c3c2)cs1.Cl [GW582764],8,0,100,58,97.8,0,0,0,0,0,0,0,0,0,0,0,0,0,0,18
COC(=O)C(Cc1ccccc1)NC(=O)NC1CCN(c2ccnc(Nc3ccc(F)cc3)n2)C1 (stereo not drawn) [GSK1379714],0,72,51,28,42,14,0,0,12,0,0,0,0,30,0,0,51,26,0,0
COc1ccc(Nc2nccc(N3CCC(NC(=O)c4cc5ccccc5s4)C3)n2)cc1 (stereo not drawn) [GSK1379738],0,17,1,8,0,0,0,0,15,0,0,0,0,0,0,0,0,2,4,15
O=C(Nc1n[nH]c2nc(-c3ccco3)c(Br)cc12)C1CCN(Cc2ccccc2)C1.O=C(O)[C@H](O)[C@@H](O)C(=O)O (stereo not drawn) [SB-742034],0,34,0,0,13,8,1,0,0,0,2,19,4,0,0,23,0,0,10,6
Cc1c(Cn2c(C)c(C)n3c(=O)cc(N4CCOCC4)nc23)cccc1C(F)(F)F [GSK2328680],14,0,0,16,4,0,0,8,0,0,8,9,0,15,0,0,41,6,0,20
Cc1nccc(-c2c(-c3ccc(F)cc3)ncn2CCCN2CCOCC2)n1.Cl [SB-282975],0,15,0,34,0,6,8,0,96.5,25,9,0,35,26,12,38,22,33,0,0
CCc1ccc(-c2ccc3c(c2)-c2n[nH]cc2S(=O)(=O)N3C)cc1,8,0,40,15,0,0,7,0,0,5,0,0,–,6,2,6,0,0,0,9
CSc1ccc(-c2nc3n(c2-c2ccncc2)CCC3)cc1 [SKF-105561],21,15,0,0,3,0,0,0,0,0,1,0,0,0,28,1,0,0,0,25
CC(=O)c1c(C)c2cnc(Nc3ccc(N4CCNCC4)cn3)nc2n(C2CCCC2)c1=O,23,17,9,0,0,0,0,89,25,0,17,0,0,4,0,2,0,0,0,20
CCn1c(-c2ccccc2)nc2cnccc21 [SB-733416],16,0,0,0,0,0,18,0,0,37,23,0,2,18,0,18,0,0,23,22
O=c1cc(N2CCOCC2)nc2n(Cc3cccc(Cl)c3Cl)c3ccccc3n12 [GSK2299009],0,33,6,0,10,0,15,26,45,0,0,18,0,49,0,31,4,10,21,17
CN1c2ccc(-c3ccc(C(N)=O)cc3)cc2-c2[nH]ncc2S1(=O)=O,18,23,12,14,14,0,4,0,0,0,17,0,–,8,11,5,0,0,0,20
COC(=O)c1cccc(NC(=O)NC2CCN(c3ccnc(Nc4ccc(F)cc4)n3)C2)c1 (stereo not drawn) [GSK1379725],0,0,16,0,0,0,0,0,0,0,0,0,0,0,0,0,4,4,9,12

SMILES,%Inh (EPHB4) [%],%Inh (EPHB6) [%],%Inh (ERBB2) [%],%Inh (ERBB3) [%],%Inh (ERBB4) [%],%Inh (ERK1) [%],%Inh (ERK2) [%],%Inh (ERK3) [%],%Inh (ERK4) [%],%Inh (ERK5) [%],%Inh (ERK8) [%],%Inh (ERN1) [%],%Inh (FAK) [%],%Inh (FER) [%],%Inh (FES) [%],%Inh (FGFR1) [%],%Inh (FGFR2) [%],%Inh (FGFR3) [%],%Inh (FGFR4) [%],%Inh (FGR) [%]
COC(=O)C(NC(=O)NC1CCN(c2ccnc(Nc3ccc(F)cc3)n2)C1)c1ccccc1 (stereo not drawn) [GSK1379712],6,92,20,0,0,2,0,0,24,13,0,4,0,19,0,0,0,7,19,8
CS(=O)(=O)Cc1ccc(Nc2nccc(-c3c(-c4cccc(NC(=O)C5CCCCC5)c4)nn4ncccc34)n2)cc1 [GSK350559],0,42,25,22,74,2,0,0,3,0,0,33,0,8,0,0,41,16,6,27
c1ccc(-c2ccnc3[nH]ccc23)cc1 [SB-693578],1,29,33,14,0,0,3,0,1,0,0,11,0,0,0,0,0,7,13,2
O=C(Nc1n[nH]c2nc(-c3cccs3)c(Br)cc12)C1CCCC1 [SB-743341],22,22,0,3,0,0,10,9,0,0,61,43,1,20,18,28,0,2,3,23
COc1ccc(Nc2nccc(NCCNC(=O)Nc3cc(C)ccc3C)n2)cc1 [GSK1379899],8,0,1,0,0,1,0,0,0,0,43,0,0,17,4,11,15,0,0,14
COc1cccc(CNC(=O)NC2CCN(c3ccnc(Nc4ccc(F)cc4)n3)C2)c1 (stereo not drawn) [GSK1379723],2,15,2,0,22,0,0,10,0,0,60,4,0,6,0,0,3,15,10,8
Cn1cnc2c(N)ncnc21 [SKF-97623],52,0,35,0,39,77,0,0,0,0,12,0,0,0,0,0,0,0,0,51
CNC(=O)c1ccc(C)c(-n2c(C)cc(OCc3ccc(F)cc3F)c(Br)c2=O)c1,0,0,0,0,13,0,0,0,0,0,13,0,0,18,0,0,0,0,0,0
Cl.Cl.Cl.N#Cc1ccc(CCNc2nccc(-c3cccc(CN4CCNCC4)c3)n2)cc1 [GSK2137462],16,1,0,0,0,0,0,31,4,0,28,25,56,4,6,0,10,17,22,23
CC(C)c1cc(-c2ccc3c(N)n[nH]c3c2)nc(N)n1 [GSK2250882],18,4,25,0,0,1,0,0,26,0,0,4,0,14,19,0,18,9,8,34
O=C(Nc1n[nH]c2nc(-c3cccs3)c(Br)cc12)C1CC1 [SB-735297],0,39,0,0,0,0,0,0,0,0,87,0,0,0,10,0,0,0,0,13
NS(=O)(=O)c1cccc(N/C=C2\C(=O)Nc3ccc(S(=O)(=O)Cc4c(Cl)cccc4Cl)cc32)c1 [GSK398099],15,44,0,0,37,0,0,24,48,0,0,7,0,7,1,0,0,7,9,31
Cc1c(Cn2c3ccccc3n3c(=O)cc(N4CCOCC4)nc23)cccc1C(F)(F)F [GSK2306394],0,0,0,0,60,36,0,0,100,0,26,10,0,6,0,4,2,0,0,0
O=c1cc(N2CCOCC2)nc2n(Cc3ccccc3F)ccn12 [GSK2297428],3,11,0,0,0,0,0,0,19,0,0,7,0,36,0,0,12,10,0,4
Fc1ccc(-c2nc3n(c2-c2ccncc2)CCS3)cc1 [GI98581],2,7,0,3,8,10,25,5,0,0,0,28,0,13,0,0,0,20,0,21
